Drawing on ChEMBL document CHEMBL4513146, “CO-ADD screening of Karazin Kharkiv National University (Ukraine) compounds”, this text covers Inhibition for 61 molecules.

Structures are written as SMILES. Entries with a potency or affinity are not part of this list.

For assay [1], the system named is Klebsiella pneumoniae. The following applies: Concentration 32 ug.mL-1;; ASSAY_TEST Inhibition of Bacterial Growth; detection method Absorption (OD600); MEDIA CAMHB; plate type 384well; NBS; CORNING #3640; time 18 hr.
Assay [2] has as its system Candida albicans. The following applies: Concentration 32 ug.mL-1; ASSAY_TEST Inhibition of Fungal Growth; detection method Absorption (OD530).
For assay [3], the system named is Cryptococcus neoformans. The following applies: Concentration 32 ug.mL-1; ASSAY_TEST Inhibition of Fungal Growth; detection method Resazurin; Absorption (OD600-OD570); plate type 384well; NBS; CORNING #3640. (Resazurin is reduced to fluorescent resorufin, in cell work by metabolically active cells.)

For the molecule `COc1ccc(NC(=O)c2ccc3nn(CC(=O)Nc4cccc(OC)c4)c(=O)n3c2)cc1`, the Inhibition was 8.13% in assay [1], 4.49% in assay [2] and -9.24% in assay [3].
Consider `COc1cc(NC(=O)Cn2nc3c(SC4CCCCC4)nccn3c2=O)cc(OC)c1`, for which the Inhibition was 18.11% in assay [1], 13.52% in assay [2] and -27.94% in assay [3].
With `Cc1ccc(NC(=O)Cn2nc3c(SCc4ccc(Cl)cc4)nccn3c2=O)cc1F`, the results for the Inhibition in assay [1], in assay [2] and in assay [3] were 7.4%, 3.39% and -12.99%, respectively.
Take `Cc1ccc(-c2ccc3nnc(CCC(=O)NCc4ccc(C(C)C)cc4)n3n2)cc1C`: the results for the Inhibition in assay [1], in assay [2] and in assay [3] were 10.51%, 5.56% and -18.09%, respectively.
As for `Cc1ccc(-n2ccn3c(SC(C)C(=O)Nc4ccc5c(c4)OCCO5)nnc3c2=O)cc1C` (stereo not drawn), the Inhibition in assay [1] is 15.49%; in assay [2] it was 0.29%; in assay [3], -6.97%.
Regarding `CCc1ccc(NC(=O)Cn2nc3c(Oc4cccc(OC)c4)nccn3c2=O)cc1`, the Inhibition is recorded as -4.18% in assay [1], 2.5% in assay [2] and -4.27% in assay [3].
Take `COc1ccc(-c2cc3c4nn(CC(=O)Nc5cccc(OC)c5)c(=O)n4ccn3n2)cc1`: the Inhibition is 10.26% in assay [1], 17.22% in assay [2] and -23.01% in assay [3].
As to `Cc1ccc(NC(=O)Cn2c(=O)c3nnc(C(C)C)n3c3ccccc32)cc1C`, the Inhibition is 11.54% in assay [1], 4.79% in assay [2] and -12.38% in assay [3].
For the molecule `Cc1ccc(NC(=O)c2ccc3nnc(SCC(=O)Nc4ccc(Br)cc4)n3c2)cc1`, the Inhibition in assay [1] is recorded as 8.72%; in assay [2], 1.55%; in assay [3], -17.05%.
For `Cc1nnc2ccc(S(=O)(=O)N(Cc3cc(F)cc(F)c3)c3ccc(F)cc3)cn12`, the Inhibition in assay [1] is listed as 7.75%; in assay [2], 0.47%; in assay [3], -6.16%.
`Cc1cccc(N(Cc2ccccc2)S(=O)(=O)c2cccn3c(C)nnc23)c1`: the Inhibition in assay [1] is 11.16%; in assay [2] it was 8.73%; in assay [3], -3.61%.
The corresponding values for `O=c1n(Cc2nc(-c3ccc(F)cc3)no2)nc2ccc(-c3ccccc3)nn12` are 18.38%, -1.53% and -18.94%.
In the case of `Cc1oc(-c2ccc(OC(C)C)cc2)nc1CSc1nc2ccccc2n2c(C(C)C)nnc12`, the Inhibition is given as -1.3% in assay [1], 23.86% in assay [2] and -18.35% in assay [3].
As to `CCc1nnc2c(S(=O)(=O)N(Cc3cccc(F)c3)c3ccccc3)cccn12`, the Inhibition is recorded as 10.23% in assay [1], 3.58% in assay [2] and -7.54% in assay [3].
For the molecule `Cc1cccc(NC(=O)Cn2nc3nc(N4CCCCCC4)ccn3c2=O)c1C`, the Inhibition in assay [1] is listed as 16.3%; in assay [2], 1.23%; in assay [3], -8.73%.
Turning to `O=C(CCc1nnc2c3cc(-c4ccc(F)cc4)nn3ccn12)N1CCC(Cc2ccccc2)CC1`, the Inhibition is 4.22% in assay [1], -1.12% in assay [2] and -13.61% in assay [3].
For `CN(C)c1nc2ccccc2n2c(=O)n(CC(=O)Nc3ccc4c(c3)OCO4)nc12`, the values for the Inhibition in assay [1], in assay [2] and in assay [3] were 0.98%, -0.89% and -12.71%, respectively.
In the case of `CCOc1ccc(-n2ccn3c(SCC(=O)c4ccc(OC)c(OC)c4)nnc3c2=O)cc1`, the Inhibition in assay [1] is given as 7.92%; in assay [2] it was 3.75%; in assay [3], -6.73%.
For `CCOc1ccc(NC(=O)Cn2nc3c(Oc4cccc(OC)c4)nccn3c2=O)cc1` the same measures were 14.7%, 3.56% and -8.08%.
In the case of `Cc1ccc(Cl)cc1NC(=O)Cn1nc2c(N3CCOCC3)nc3ccccc3n2c1=O`, the Inhibition is on record as 0.47% in assay [1], 3.17% in assay [2] and -17.81% in assay [3].
The corresponding values for `Cc1ccccc1Oc1nc2ccccc2n2c(=O)n(CC(=O)Nc3cccc(C(F)(F)F)c3)nc12` are 12.65%, 1.53% and -23.54%.
For `Cc1ccc(Oc2nccn3c(=O)n(CC(=O)Nc4cc(F)ccc4F)nc23)cc1` the same measures were 10.7%, 4.41% and -11.42%.
Consider `CCCCc1ccc(NC(=O)CSc2nc3ccccc3n3c(C(C)C)nnc23)cc1`, for which the values for the Inhibition in assay [1], in assay [2] and in assay [3] were 2.68%, 2.13% and -2.44%, respectively.
For `O=c1n(Cc2nc(-c3ccc(Cl)cc3)no2)nc2ccc(-c3ccccc3)nn12`, the Inhibition was 13.55% in assay [1], 2.36% in assay [2] and -20.52% in assay [3].
With `Cc1ccc(-n2ccn3c(=O)n(Cc4ccccc4Cl)nc3c2=O)cc1C`, the Inhibition is on record as 4.31% in assay [1], 3.38% in assay [2] and -10.75% in assay [3].
Take `Cc1ccc(NC(=O)CSc2nnc3c(=O)n(-c4ccc(C)c(C)c4)ccn23)c(Cl)c1`: the Inhibition in assay [1] is listed as 12.06%; in assay [2], 0.25%; in assay [3] it was -10.04%.
For the molecule `CCCc1nnc2c(=O)n(CC(=O)Nc3ccc(C#N)cc3)c3ccccc3n12`, the Inhibition was 0.24% in assay [1], 1.16% in assay [2] and -7.04% in assay [3].
In the case of `Cc1cc(C)cc(N(Cc2cccc(Cl)c2)S(=O)(=O)c2cccn3cnnc23)c1`, the results for the Inhibition in assay [1], in assay [2] and in assay [3] were 9.53%, 1.12% and -7.68%, respectively.
In the case of `Cc1cc2nn(CC(=O)NCc3ccccc3)c(=O)n2c(-c2ccc(C(F)(F)F)cc2)n1`, the Inhibition is -2.81% in assay [1], 22.82% in assay [2] and -6.62% in assay [3].
On to `O=c1n(Cc2cccc(C(F)(F)F)c2)nc2c(S(=O)(=O)N3CCCCCC3)cccn12`, for which the Inhibition in assay [1] is 7.16%; in assay [2], 2.16%; in assay [3], -9.24%.
Consider `Cc1ccc2c(c1)N(C(=O)Cn1nc3ccc(Sc4ccccc4)nn3c1=O)CCO2`, for which the Inhibition in assay [1] is recorded as 4.6%; in assay [2], -1.78%; in assay [3] it was -5.73%.
In the case of `CCOc1ccc(-n2ccn3c(SCC(=O)NCc4cccc(OC)c4OC)nnc3c2=O)cc1`, the Inhibition in assay [1] is listed as 14.82%; in assay [2] it was 1.5%; in assay [3] it was -8.08%.
`Cc1ccc(-c2ccc3nn(Cc4cccc(Br)c4)c(=O)n3n2)cc1`: the figures for the Inhibition in assay [1], in assay [2] and in assay [3] were 7.86%, -0.24% and -13.72%, respectively.
Consider `O=S(=O)(c1cccn2cnnc12)N(Cc1ccc(F)cc1)c1ccc(F)cc1`, for which the values for the Inhibition in assay [1], in assay [2] and in assay [3] were 4.83%, 2.44% and -6.17%, respectively.
For `COc1cccc(-n2ccn3c(SCc4cccc(Cl)c4)nnc3c2=O)c1` the same measures were 8.66%, 0.25% and -7.39%.
For `O=S(=O)(c1ccc2nncn2c1)N(Cc1cc(F)cc(F)c1)c1ccccc1`, the Inhibition in assay [1] was -3.49%; in assay [2], -0.85%; in assay [3], -9.11%.
As to `O=c1n(Cc2cccc(Cl)c2)nc2ccc(-c3ccccc3)nn12`, the results for the Inhibition in assay [1], in assay [2] and in assay [3] were 19.54%, 2.36% and -20.37%, respectively.
As for `Cc1ccccc1NC(=O)Cn1nc2c3cc(-c4ccc(Cl)cc4)nn3ccn2c1=O`, the Inhibition in assay [1] is reported as 14.64%; in assay [2] it was 1.52%; in assay [3] it was -18.17%.
The corresponding values for `Cc1cccc(NC(=O)Cn2nc3ccc(-c4ccc(Cl)cc4)nn3c2=O)c1` are 7.75%, 3.82% and -6.79%.
Consider `COc1ccc(-c2cc3c4nn(CC(=O)Nc5cc(OC)ccc5OC)c(=O)n4ccn3n2)cc1`, for which the Inhibition in assay [1] is 11.83%; in assay [2] it was 1.43%; in assay [3], -25.14%.
As for `CCCc1nnc2c(=O)n(CC(=O)Nc3cccc(C(C)=O)c3)c3ccccc3n12`, the Inhibition in assay [1] was -4.73%; in assay [2] it was 6.89%; in assay [3], -25.21%.
In the case of `O=C(Cn1nc2ccc(-c3ccccc3)nn2c1=O)Nc1cccc(Cl)c1`, the figures for the Inhibition in assay [1], in assay [2] and in assay [3] were 2.74%, 18.56% and -15.44%, respectively.
As to `Cc1cccc(Oc2nccn3c(=O)n(CC(=O)Nc4cccc(C(F)(F)F)c4)nc23)c1C`, the Inhibition in assay [1] was 9.81%; in assay [2] it was 16%; in assay [3], -8.68%.
`COc1ccc(NC(=O)c2ccc3nn(CC(=O)Nc4ccccc4C(F)(F)F)c(=O)n3c2)cc1`: the Inhibition is on record as 0.14% in assay [1], 5.37% in assay [2] and -8.24% in assay [3].
In the case of `COc1ccc(Cl)cc1NC(=O)Cn1nc2c3cc(-c4ccc(C)cc4)nn3ccn2c1=O`, the Inhibition is recorded as 5.55% in assay [1], 14.91% in assay [2] and -9.24% in assay [3].
Take `COc1ccc(NC(=O)Cn2nc3ccc(Sc4ccccc4)nn3c2=O)cc1`: the Inhibition in assay [1] is on record as 3.54%; in assay [2] it was 3.37%; in assay [3], -9.77%.
For the molecule `O=C(CSc1nnc2c3cc(-c4ccccc4)nn3ccn12)Nc1cccc(Br)c1`, the Inhibition in assay [1] is recorded as 14.04%; in assay [2] it was 3.21%; in assay [3] it was -28.34%.
For the molecule `CSc1ccc(CNC(=O)Cn2nc3c(Oc4ccccc4)nccn3c2=O)cc1`, the Inhibition in assay [1] was 13.75%; in assay [2], 0.62%; in assay [3] it was -8.38%.
Take `O=S(=O)(c1cccn2cnnc12)N(Cc1cccc(F)c1)c1cccc(Cl)c1`: the Inhibition in assay [1] is given as 2.34%; in assay [2], 1.27%; in assay [3], -7.2%.
The corresponding values for `Cc1cc(C)cc(N(Cc2ccccc2)S(=O)(=O)c2cccn3cnnc23)c1` are -6.91%, 1.52% and -4.73%.
In the case of `O=C(Cn1nc2ccc(SCc3ccc(Cl)cc3)nn2c1=O)Nc1ccccc1`, the Inhibition in assay [1] is listed as 9.67%; in assay [2], 9.5%; in assay [3], -21.41%.
For `Cc1nnc2c(=O)n(CC(=O)Nc3cccc(Br)c3)c3ccccc3n12` the same measures were 7.61%, -0.15% and -11.02%.
For `COc1ccccc1-n1ccn2c(SCC(=O)c3ccc(C)cc3C)nnc2c1=O` the same measures were 6.45%, 3.89% and -10.37%.
On to `COc1ccc(CN(c2ccc(F)cc2)S(=O)(=O)c2ccc3nnc(C)n3c2)cc1F`, for which the Inhibition is recorded as 2.68% in assay [1], 1.42% in assay [2] and -6.58% in assay [3].
For `O=C(Cn1nc2ccc(-c3ccccc3)nn2c1=O)Nc1ccc(F)c(Cl)c1` the same measures were 7.19%, 1.94% and -6.93%.
The corresponding values for `Cc1ccc(-c2cc3c4nn(CC(=O)Nc5ccccc5C)c(=O)n4ccn3n2)cc1C` are 7.72%, 19.26% and -10.57%.
As to `Cc1cccc(Cn2nc3c(=O)n(-c4cccc(Cl)c4C)ccn3c2=O)c1`, the values for the Inhibition in assay [1], in assay [2] and in assay [3] were -2.16%, 8.37% and -8.02%, respectively.
For the molecule `CCc1ccccc1Sc1nccn2c(=O)n(CC(=O)N3CCN(c4ccccc4F)CC3)nc12`, the Inhibition in assay [1] is 1.78%; in assay [2], 4.04%; in assay [3], -15.46%.
Turning to `O=c1n(Cc2ccc(Cl)cc2)nc2ccc(-c3ccccc3)nn12`, the Inhibition in assay [1] is listed as 18.04%; in assay [2] it was 2.75%; in assay [3], -18.7%.
In the case of `COc1ccccc1CNC(=O)Cn1nc2c(N3CCCCCC3)nccn2c1=O`, the Inhibition in assay [1] is 8.05%; in assay [2], 3.98%; in assay [3], -7.24%.
Turning to `COc1ccc(CNC(=O)Cn2nc3c(N4CCN(c5ccccc5C)CC4)nccn3c2=O)cc1`, the Inhibition in assay [1] is on record as -11.16%; in assay [2], 37.75%; in assay [3], -4.67%.

The Inhibition is the relative decrease from the control value, in per cent.
